The values that follow come from PubChem BioAssay (NCATS).

Inconclusive results are not listed. Where a call stands in place of a potency, no number is given. A number with no mark means an inactive call. Activity calls are given as the source filed them. The call rests on the fitted dose curve; in most records, active means well fitted inhibition curve with a large enough effect; inconclusive means small, poorly fitted or top-dose-only effect; inactive means flat fitted curve, though single readings scatter.

The target of assay [1] is Calcium and integrin-binding protein 1 (Homo sapiens) (UniProt Q99828). Briefly: Primary qHTS for Identification of Calcium Integrin Binding Protein 1 (CIB1) Competitor (AID 1508620).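 Further: GST tagged CIB1 binding a fluorescein labelled alphaIIb integrin peptide tracer; top concentration of the series differs between compounds.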 An outline of the steps:
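CIB1-GST (1 uM final) and compound incubated 15 min at room temperature before adding FITC-alphaIIb peptide tracer (100 nM final). Competition for binding read by fluorescence polarization (ex 480, em 540) after another 15 min at room temperature.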
On the technique in general: In qHTS, concentration-response curves come from the screen itself.

A short description of assay [2]: Primary qHTS for inhibitors of nuclear receptor binding SET domain protein 2 (NSD2) in an isogenic RCH-ACV NSD2 p.E1099K mutant (9B) (AID 1645876). Further: nearly all actives have a fitted effect of over 70% in size. Further: potency means the concentration at half of the fitted maximal effect.

Chain of Calcium and integrin-binding protein 1 (Homo sapiens) (Q99828 whole entry, looked up): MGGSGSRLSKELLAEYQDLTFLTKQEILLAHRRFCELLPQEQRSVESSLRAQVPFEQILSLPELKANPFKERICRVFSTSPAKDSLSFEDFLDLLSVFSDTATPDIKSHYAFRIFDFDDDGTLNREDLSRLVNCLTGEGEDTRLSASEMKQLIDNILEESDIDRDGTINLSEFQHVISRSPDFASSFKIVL

Turning to `Nc1nc2c(c(=O)[nH]1)C[C@@H](CCc1ccc(C(=O)N[C@@H](CCC(=O)O)C(=O)O)cc1)CN2`, the Potency result in assay [1] is “inactive”. Moreover, the Potency in assay [2] is 0.0115 µM (active).
For `CC1(C(=O)O)CCCC2(C)C3=CCC4CC3(CCC12)CC4CO` (centres undefined), in that order: “inactive” and “inactive”.
Turning to `CC(C)C[C@H](CC(=O)NO)C(=O)N[C@H](C(=O)N[C@@H](C)C(=O)NCCN)C(C)(C)C`, the Potency result in assay [1] was “inactive”. Further, in assay [2], the activity change, negative = viability loss was -8.25% [at 9.23 µM].
Regarding `Cn1c(=O)cc(N2CCCC(N)C2)n(Cc2cc(F)ccc2C#N)c1=O` (centres undefined), the Potency result in assay [1] and in assay [2] was “inactive” in each case.
Regarding `C=C1C(=O)OC2C1CCC(=C)C1CC(OC(C)=O)C(=C)C12` (centres undefined), in assay [1], the Potency entry was “inactive”. The Potency in assay [2] was 10.3 µM (active).
Turning to `CC1(C)CCCC2(C)C=C(C(=O)O)C(O)CC12` (centres undefined), the Potency entry in assay [1] and in assay [2] was “inactive” each time.
With `C=CC1(C)CC(OC(=O)/C(C)=C\COC(C)=O)C(C(=C)C(=O)O)C(O)C1C(=C)CO` (centres undefined), the Potency entry in assay [1] and in assay [2] was “inactive” each time.
As to `CC1OC(OCC2OC(OC3CCC4(C)C(CCC5(C)C4CC=C4C6CC(C)(C)CCC6(C(=O)OC6OC(CO)C(O)C(O)C6O)CCC45C)C3(C)CO)C(O)C(O)C2O)C(O)C(O)C1O` (centres undefined), the Potency entry in assay [1] is “inactive”. Moreover, in assay [2], the activity change, negative = viability loss is 3.81% [at 9.23 µM].
Regarding `CC1CCC2(C(=O)O)CCC3(C)C(=CCC4C5(C)CCC(OC(=O)/C=C/c6ccccc6)C(C)(C)C5CCC43C)C2C1C` (centres undefined), the Potency entry in assay [1] and in assay [2] was “inactive” each time.
`CC1CCC2(C=O)C(CO)=CCCC2C1(C)CC(=O)O` (centres undefined): the Potency entry in assay [1] and in assay [2] was “inactive” in each case.
Turning to `COc1c2c(cc3c1-c1c(cc4c(c1OC)OCO4)CC(C)C(C)C3)OCO2` (centres undefined), the Potency entry in assay [1] and in assay [2] was “inactive” throughout.
`C[C@@H]1CCC/C=C/[C@H]2CC(=O)C[C@@H]2[C@@H](O)/C=C/C(=O)O1`: the Potency result in assay [1] and in assay [2] was “inactive” in each case.
